Results reported in PubChem BioAssay (NCI).
This is part of a sample that, as a whole, favours compounds with a hit. Of some 83,000 tested, about 20% had one in any assay.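 Step 1: grow cells in 96-well plates. Step 2: add test compound at a single concentration. Step 3: incubate 48 h. Step 4: record percent growth.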 Values without a mark were called inactive. Active and inactive are the calls of the source.

test system: MOLT-4 leukemia; test: NCI-60 one-dose screen, 48 h (100 = growth as untreated, 0 = no growth, -100 = all killed); conditions: 10 µM unless noted
Procedure: Growth inhibition of the MOLT-4 human tumor cell line is measured as a screen for anti-cancer activity. Cells are grown in 96 well plates and exposed to the test compound for 48 hours. Compounds are tested at a single concentration, which is 10^-5 M for most compounds. The reported endpoint is percent growth (GI% or GIPRCNT), where numbers from 0 - 100% represent growth inhibition, and numbers from -100% - 0 represent cell death. For example, a value of 40 represents 60% growth inhibition. A value of 0 means no net growth occurred over the course of the experiment. A value of -40 indicates 40% of cells at the beginning of the experiment died by the end of the experiment. A value of -100 means all cells are dead at the end of the experiment.
NCI-60 Human Tumor Cell Lines Screen was performed using the standard one-dose NCI protocol, which is described in more detail at https://dtp.cancer.gov/discovery_development/nci-60/default.htm.
Compounds with GIPRCNT values below 10 were considered active. Activity score was based on GIPRCNT using the following formula: […]
Score is 0 for GIPRCNT values of 100 or above, 50 for GIPRCNT values of 0, and 100 for GIPRCNT values of -100.

Compound | growth
C#C[C@]1(O)CC[C@H]2[C@@H]3CC=C4c5nc(Nc6ncccn6)sc5CC[C@]4(C)[C@H]3CC[C@@]21C | 2.75% (active)
CN(C)c1cc(NN=C(c2ccc(O)cc2)c2ccc(O)cc2)c([N+](=O)[O-])cc1[N+](=O)[O-] | 97.6%
O=C(O)c1cn(C2CC2)c2cc(N3CCN(Cc4cc(Cl)ccc4O)CC3)c(F)cc2c1=O | 74.1%
COc1ccc2nc3cc(Cl)ccc3c(Nc3ccc(O)c(CN4CCCC4)c3)c2c1 | 0.985% (active)
Cc1cccc(C[C@H](NC(=O)Nc2ccc(C)cc2F)C(=O)N[C@@H]2C(=O)N3C[C@H](O)C[C@H]3C(=O)N3CCN(C)C[C@H]3C(=O)N[C@@H](C)C(=O)N3C[C@H](C)C[C@H]3C(=O)O[C@H]2C)c1 | 40.4%
O=C(N=c1n(-c2ccccc2)nc2n1CCN2C1=NCCN1C(=O)c1ccc(Cl)cc1)c1ccc(Cl)cc1 | 14.5%
c1cc2ccc3cc2cc1CNCCN1CCNCc2ccc4ccc(cc4c2)CNCCN(CCNC3)CCNCc2ccc3ccc(cc3c2)CNCC1 | 8.03% (active)
Nc1ccc(NC(=O)c2ccccc2)c2c1C(=O)c1ccccc1C2=O | 106%
C=C(C)[C@@H]1CC[C@]2(C(=O)NCCNCCNCCN)CC[C@]3(C)[C@H](CC[C@@H]4[C@@]5(C)CCC(=O)C(C)(C)[C@@H]5CC[C@]43C)[C@@H]12 | -16.3% [100 µM] (active)
O=c1cc(-c2ccccc2)oc2cc(OCc3cn(Cc4ccc(F)cc4)nn3)cc(O)c12 | 95.5% [100 µM]
Cc1ccc(S(=O)(=O)NCCCNc2nccc(-c3c(-c4cccc(F)c4)nc4occn34)n2)cc1 | 27%
O=C(N/N=C1\c2ccccc2-c2cccc(C(=O)O)c21)c1ccc(O)cc1 | 99.8%
NS(=O)(=O)c1ccc(CCN2C(=O)/C(=C\c3ccccc3)C=C2c2ccc(Cl)cc2)cc1 | 94.8%
Cc1ccc(S(=O)(=O)Oc2ccc([N+](=O)[O-])cc2[N+](=O)[O-])cc1 | 54.2%
CN(C)Cc1ccc[nH]1 | 107%
Cc1ccccc1OC(=O)c1cccc(Cl)c1 | -16.3% (active)
C=C1C(=O)O[C@H]2[C@H]1CC/C(COC(=O)NCc1ccc(Cn3c(=O)sn(-c4ccc(Cl)cc4)c3=O)cc1)=C\CC[C@@]1(C)O[C@@H]21 | 23.2%
COc1ccc(C2CC(c3ccc4ccccc4c3)=NN2c2nc(O)c(C3=c4cc(OC)ccc4=NC3=O)s2)cc1 (stereo not given) | -13.2% (active)
CCOC(=O)c1nn(C2CCCCO2)c2ccc(NS(=O)(=O)c3ccc(C)cc3)cc12 (stereo not given) | 86.2%
CCOC(=O)C(c1ccccc1)N1C(=O)c2ccccc2C1=O (stereo not given) | 101%

Compound | growth
C[n+]1c(-c2ccccc2)c2cc(N)ccc2c2ccccc21 | 33.5%
CCN(CC)CCCOc1ccc2c(c1)O/C(=C\c1cccc(OC)c1)C2=O | 97.7%
CN(C)C(=S)Sc1ccc([N+](=O)[O-])cc1[N+](=O)[O-] | 0.177% (active)
Cc1cc(N2CCCCCC2)nc(N2CCN(CC(=O)Nc3ccc4c(ccn4Cc4ccccc4)c3)CC2)n1 | 41.1%
CC(C)(C)c1cc(C(=O)Nc2ccc(C(=O)NCCN)cc2)cc(C(C)(C)C)c1 | 10.9%
c1ccc(-c2n[nH]c(-c3ccccn3)n2)nc1 | 128%
Cc1cccc([N+](=O)[O-])c1I | 122%
O=S(=O)(/N=c1/n(-c2ccccc2)nc2n1CCN2C1=NCCN1)c1ccc(-c2ccccc2)cc1 | 95.1%
O=C1Cc2c(sc3c(F)cccc23)C(c2ccccc2[N+](=O)[O-])N1 (stereo not given) | 106%
CCOC(CNC(=O)c1cccc([N+](=O)[O-])c1)OCC | 100%
O=C1Nc2ccccc2/C1=C/C(=O)c1ccc(N2CCOCC2)cc1 | 47.8%
COc1ccccc1S(=O)Nc1ccccc1 (stereo not given) | 103%
N#CCCc1c[nH]c2ccccc12 | 96.1%
CC[C@]12C=CCN3CC[C@@]4(c5ccc(OC)cc5N(C)[C@H]4[C@@](O)(C(=O)OC)[C@@H]1OC(=O)CCC(=O)O[C@H]1CC[C@H]4[C@@H]5CCC6=CC(=O)CC[C@@H]6[C@H]5CC[C@]14C)[C@@H]32 | -6.15% [100 µM] (active)
O=C(N[C@@H]1CCCc2ccccc21)[C@H](CCC(=O)N1CCN(C2CCCCC2)CC1)N1C(=O)[C@@H](N2C(=O)OC[C@@H]2c2ccccc2)[C@H]1/C=C/c1ccccc1 | -1.99% (active)
Cc1ccc(NC(=S)/N=c2/n(-c3ccccc3)nc3n2CCN3C2=NCCN2)cc1 | 98.8%
COc1cc2c(c(OC)c1OC)-c1ccc(NNC(N)=S)c(=O)cc1[C@@H](NC(C)=O)CC2 | 23.1%
Cc1ccc(S(=O)(=O)N/N=C2\CC3CCC2(C)C3(C)C)cc1 (stereo not given) | 111%
Nc1nc(SCc2cccc([N+](=O)[O-])c2)c2[nH]cnc2n1 | 91.4%
C=C(C)[C@@H]1CC[C@]2(C(N)=O)CC[C@]3(C)[C@H](CC[C@@H]4[C@@]5(C)CC[C@H](O)C(C)(C)[C@@H]5CC[C@]43C)[C@@H]12 | 1.86% [100 µM] (active)
